The list is not random: actives were taken first. Their share in the collection is about 7.4%.
SNCA viab count: counter-screen for SNCA expression inhibitors: cell viability; HEK-293-SNCA-luc viability, GF-AFC fluorescence, 24 h; Potency, µM (series often up to 57.1 µM), hits mostly cytotoxic; 0.12% of 150,000 active; AID 1671193; further: nearly all actives have a fitted effect of over 30% in size
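HEK-293-SNCA-luc cells (1500/well) plated 24 h, then exposed 24 h to a dilution series; GF-AFC added 30 min at 37C, fluorescence 405/540 nm; normalised to medium-only and DMSO wells, Hill fit.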
HEK cytotox: HEK 293 cell cytotoxicity. Potency, µM (doses to about 115 µM), hits mostly inhibitors. 6.6% of 94,000 active. HEK 293 viability, ATP luminescence (CellTiter-Glo), 48-72 h; further: nearly all actives have a fitted effect of over 60% in size
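HEK 293 cells at 250 cells/well were exposed to compounds by pintool transfer for 48 or 72 hr at 37 degree Celsius, 5% CO2. Viability was read as ATP-coupled luminescence with CellTiter-Glo after 10 min at room temperature.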
NIH3T3 tox: kills NIH 3T3 cells; NIH 3T3 viability, CellTiter-Glo ATP luminescence, 48-72 h; Potency, µM (titrated, usually from 96.7 µM), usual class: inhibitors; 4.3% of 94,000 active; AID 1345082; further: nearly all actives have a fitted effect of over 55% in size
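Cytotoxicity was measured by CellTiter-Glo ATP luminescence after 48 or 72 h compound exposure at 37 °C. Mouse NIH 3T3 fibroblasts were seeded at 400 cells/well and dosed by 23 nL pin transfer.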
SNCA expr inh: reduces expression of the alpha-synuclein gene; AID 1671194; HEK-293 SNCA-luciferase knock-in, luminescence, 24 h; Potency, µM (doses to about 57.2 µM), most hits filed as inhibitors; 0.17% of 140,000 active; further: nearly all actives have a fitted effect of over 45% in size
hNpr1 antagonist: human Npr1 receptor antagonism | P16066 | HEK293 hNpr1 GloSensor cGMP, ANP-stimulated luminescence | Potency, µM (highest dose often 46.3 µM), hits mostly inhibitors | 1.6% of 76,000 active; calls by dose curve; further: nearly all actives have a fitted effect of over 60% in size
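Compound pre-incubated 30 min at room temperature on GloSensor-loaded HEK293 cells stably carrying hNpr1 and the pGS-40F cGMP biosensor. Stimulation uses hNppA at 0.1 nM final; luminescence is taken at baseline and 20 min post-agonist.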
FLuc inh: inhibitors of firefly (Photinus pyralis) luciferase. P08659. purified P. pyralis luciferase, luminescence, biochemical. Potency, µM (doses to about 115 µM), actives largely listed as inhibitors. 2.5% of 76,000 active; further: nearly all actives have a fitted effect of over 65% in size
Target sequence (P08659 whole entry, looked up): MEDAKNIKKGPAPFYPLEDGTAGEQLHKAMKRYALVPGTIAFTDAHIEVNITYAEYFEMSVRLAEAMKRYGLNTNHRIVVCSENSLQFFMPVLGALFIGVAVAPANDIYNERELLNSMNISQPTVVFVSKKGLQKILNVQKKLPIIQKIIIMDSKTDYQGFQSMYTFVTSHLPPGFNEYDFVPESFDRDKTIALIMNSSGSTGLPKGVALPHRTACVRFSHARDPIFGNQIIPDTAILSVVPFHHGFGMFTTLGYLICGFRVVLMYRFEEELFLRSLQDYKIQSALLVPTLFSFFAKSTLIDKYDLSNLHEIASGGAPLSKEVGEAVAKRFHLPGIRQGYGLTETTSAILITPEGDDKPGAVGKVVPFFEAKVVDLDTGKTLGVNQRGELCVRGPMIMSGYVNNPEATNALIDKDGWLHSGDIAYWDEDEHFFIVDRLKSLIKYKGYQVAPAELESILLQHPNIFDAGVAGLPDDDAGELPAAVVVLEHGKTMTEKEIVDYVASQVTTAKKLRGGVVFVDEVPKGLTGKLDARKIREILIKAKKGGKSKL
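Luminescence read by CCD imager after adding enzyme (10nM final) to wells holding compound, titrated in qHTS. Substrates 10uM each D-luciferin and ATP; buffer 50mM Tris acetate pH 7.5, 10mM Mg acetate, Tween-20, BSA.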
A number is an active result; n = inactive; u = inconclusive; x = no result shown. Unless noted, the call rests on the fitted dose curve; in most records, active means well fitted curve in the direction sought with a large enough effect; inconclusive means small, poorly fitted or top-dose-only effect, or another doubt; inactive means no such curve, though single readings can be large; an effect the other way counts as inactive or inconclusive.

SMILES	SNCA viab count	HEK cytotox	NIH3T3 tox	SNCA expr inh	hNpr1 antagonist	FLuc inh
O=C(NCCc1c[nH]c2ccccc12)[C@@H]1C[C@H]2C(=O)NCCCCCCN(C(=O)C3CC3)[C@H]2C1	n	u	u	n	n	n
Cc1nn(-c2ccccc2)c2c1C(C)N(C1CCN(C(=O)Cc3ccc(F)cc3)CC1)C2=O (stereo not given)	x	50µM	u	x	x	x
CSc1cccc(NC(=O)O[C@@H]2CC[C@]3(C)C(CC[C@@H](O)[C@H]3CC(=O)NCc3ccccc3)[C@]2(C)CO)c1 (stereo not given in full)	n	35µM	40µM	n	n	n
COc1ccc(-c2cc(N3CCC(NC(=O)c4cccc(Br)c4)C3)n[nH]2)cc1 (stereo not given)	u	u	u	n	n	n
O=C(Nc1cccc(C(F)(F)F)c1)c1nnn2c1CN(Cc1ccccc1F)C(=O)CC2	n	u	u	n	n	n
CNC(=O)C1CCN(c2nccc(Nc3ccccc3OC)n2)CC1	n	u	u	n	x	x
COc1cccc(NC(=O)c2cc(-c3ccccc3C(F)(F)F)nc3c2cnn3C)c1	x	22.4µM	u	x	x	x
O=C([C@@H]1C[C@H](Oc2ccccc2)CN1C(=O)C1CCC1)N1CCOCC1	n	n	n	n	n	n
COc1ccccc1Cn1c(-c2cccc(Cl)c2)nc(C)c(CCO)c1=O	n	u	u	n	n	n
CCc1cnc(N)nc1NCc1nc(C(=O)NC)no1	n	n	n	u	n	n
Cc1ccc(Nc2ccnc(N3CCC(N[S+](=O)([O-])c4ccc(C)cc4)CC3)n2)cc1	u	u	32µM	n	x	x
COc1ccc2[nH]cc(CCNC(=O)C3Cn4cccc4C(=O)N3C)c2c1 (stereo not given)	n	n	n	n	n	n
CC(C)c1nc2c(c(-c3ccc(Cl)cc3)n1)CN(C(=O)C(C)(C)C)CC2	n	39.8µM	u	n	x	x
COCC(=O)N[C@H](C)c1onc(-c2cccnc2)c1C(=O)O	n	n	n	n	n	n
CSc1cccc(NC(=O)Cn2c(-c3ccc(Cl)cc3)nc(C)c(CCO)c2=O)c1	n	32µM	n	n	n	n
COc1ccc(Cn2c(C3CCN(C(=O)c4ccc(C#N)cc4)CC3)n[nH]c2=O)cc1	n	n	u	n	n	n
Cc1ccc(-c2noc([C@@H]3C[C@@H](O)CN3Cc3cccc(OC(F)(F)F)c3)n2)cc1F	n	u	u	n	n	n
Cc1onc(C(=O)N2CCC(CCOc3ccc(F)cc3)C2)c1Cn1cc(Cl)cn1 (stereo not given)	n	u	44.7µM	n	u	n
CC(C)(C)c1ccc(-c2cc(C[C@H]3CNCC[C@H]3CC(=O)NCc3cccnc3)no2)cc1	n	u	20µM	n	n	n
O=C(c1ccc(F)cc1Cl)N1CCC(n2cc(-c3nc(-c4ccccc4)no3)nn2)CC1	n	u	u	n	17.8µM	u
Cc1cc(CN2C[C@@H](CO)[C@H](C(=O)NC3CC3)C2)n(C)n1	n	n	n	n	n	n
O=C(NC1CCC(O)CC1)C1CCCN(c2nc(-c3ccccc3)nc3c2CCC3)C1 (stereo not given)	n	u	u	n	n	n
COc1cccc(-c2cc3c(=O)n(CC(O)c4ccccc4)ccn3n2)c1 (stereo not given)	n	35.5µM	n	n	n	3.55µM
COc1ccc(-c2nc(-c3ccccc3)nc3c2CN(C(=O)C2CCCC2)CC3)cc1	n	35µM	u	n	n	n
COc1ccc(C(C)NC(=O)c2c(C)oc3ccn(Cc4cccc(F)c4)c(=O)c23)cc1 (stereo not given)	n	31.6µM	u	u	n	n
CC(C)c1nc2c(c(-c3ccc(O)cc3)n1)CCN(Cc1ccsc1)CC2	n	u	u	n	n	n
CC1(c2ccccc2)N(Cc2ccccc2)C(=O)OC12CCN(Cc1cccc(C#N)c1)CC2 (stereo not given)	n	u	n	n	n	n
COc1ccc(C(=O)N2CCC3(CC(C(C)C)=NO3)C2)cc1 (stereo not given)	n	n	n	n	x	x

Assay outcomes deposited in PubChem by National Center for Advancing Translational Sciences (NCATS).
